Measurements from PubChem BioAssay AID686979 (National Center for Advancing Translational Sciences (NCATS), 2013).
Among all 420,000 compounds or so, about 50,000 (12%) were called active. Roughly 26% stayed inconclusive and do not appear here. Calls come from the whole dose curve; as a rule, active = well fitted inhibition curve with a large enough effect; inconclusive = small, poorly fitted or top-dose-only effect; inactive = flat fitted curve, though single readings scatter. Many of the other results were omitted from the sample, so actives are more common in it than they were.

experiment: qHTS for Inhibitors of human tyrosyl-DNA phosphodiesterase 1 (TDP1): qHTS in cells in presence of CPT; conditions: chicken DT40 Tdp1-/-;hTDP1 cells + 20 nM CPT, ATP luminescence, 48 h; series mostly up to 46.2 µM; activity change, negative = growth inhibition: at the top concentration; note: nearly all actives have a fitted effect of over 55% in size
Procedure, shortened: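 Chicken DT40 Tdp1-/- cells stably complemented with human TDP1 were seeded at 400 cells/well in medium containing 20 nM camptothecin, exposed to pin-transferred compounds, and grown at 37 °C for at least 48 hr. Viability was read as ATP luminescence.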
% is set by controls: 0 for no effect and ±100 for the full control effect; potency is the fitted concentration of half-maximal effect.

| Compound | activity change, negative = growth inhibition | Potency |
| --- | --- | --- |
| COCCNC(=O)C1(C)CCCN(Cc2cccc(F)c2)C1 (stereo not given) | -22.2% (inactive) | – |
| COC(=O)c1ccc2nc(-c3ccc(OC)c(OC)c3)c(Cc3ccccc3)n2c1 | – | 23.1 µM (active) |
| Cc1noc(C)c1CCC(=O)N1CCCC(CO)(Cc2ccccc2)C1 (stereo not given) | -17.9% (inactive) | – |
| CCOC(=O)c1c(NC(=O)c2cc(-c3ccc(Cl)cc3)on2)sc2c1CCCC2 | -18.6% (inactive) | – |
| Cc1cc(C)c2oc(C(=O)Nc3ccc(S(=O)(=O)N4CCCCCC4)cc3)cc(=O)c2c1 | -6.28% (inactive) | – |
| Cc1nccn1CCCNC(=O)CC1C(=O)NCCN1Cc1ccc(Cl)c(F)c1 (stereo not given) | – | inactive |
| COC(=O)C(C)NC(=O)COc1ccc2ccccc2c1 (stereo not given) | -9.85% (inactive) | – |
| O=c1[nH]c2c(c(=O)n1-c1ccccc1)CCO2 | -15.9% (inactive) | – |
| COc1ccc(C(=O)COC(=O)c2c(C)noc2C)cc1Cl | -17.5% (inactive) | – |
| O=C(NCCCc1ccccc1)c1cc(COc2c(F)cccc2F)on1 | -17.7% (inactive) | – |
| O=C(COC(=O)C1CC2CCCC(C1)C2=O)NC(=O)c1ccccc1 (stereo not given) | -16.9% (inactive) | – |
| O=C(OC1CCCCC1=O)c1cccc(S(=O)(=O)NCc2ccccc2)c1 (stereo not given) | -5.55% (inactive) | – |
| COc1ccccc1C(c1nnnn1CC1CCCO1)N1CCN(c2ccccc2)CC1 (stereo not given) | -0.846% (inactive) | – |
| CC(=O)Nc1ccc(Sc2ccccc2C(=O)N2CCCC2)cn1 | -23.3% (inactive) | – |
| CC(OC(=O)CNC(=O)c1ccc(Cl)c([N+](=O)[O-])c1)C(=O)NCc1ccco1 (stereo not given) | 9.09% (inactive) | – |
| CC(=O)C1C(c2ccc(Cl)cc2)c2c(n[nH]c2C)CC1(C)O (stereo not given) | -7.41% (inactive) | – |
| O=C(c1ccco1)n1nc(-c2ccc(Cl)cc2)nc1NCc1ccccc1 | – | 18.4 µM (active) |
| O=C(c1ccc(=O)oc1)N1CCC(C(O)(c2ccccc2)c2ccccc2)CC1 | 6.45% (inactive) | – |
| Cc1ccc(CCNC(=O)Cn2c(-c3cccs3)cc3cc(F)ccc32)cc1 | – | 18.4 µM (active) |
| CCOC(=O)C1=CN(Cc2ccc(Br)cc2)S(=O)(=O)NC1C (stereo not given) | -10.2% (inactive) | – |
| O=C(NCc1ccc(Cl)cc1)C1CCN(S(=O)(=O)c2cccs2)CC1 | – | 11.6 µM (active) |
| Cc1cccc(N2CCN(C(c3ccc(N(C)C)cc3)c3nnnn3C(C)(C)C)CC2)c1C (stereo not given) | -11.5% (inactive) | – |
| Cc1ccccc1NC(=O)C1CCN(C(=O)NC2CCCCC2)CC1 | 17.2% (inactive) | – |
| CCOc1c2ccc(C(=O)NCc3ccc4c(c3)OCO4)cc2nn1C | 6.34% (inactive) | – |
| COc1ccc(C2=NS(=O)(=O)N(C)C(C(=O)N3CCCCC3)=C2)cc1 | -1.91% (inactive) | – |

| Compound | activity change, negative = growth inhibition | Potency |
| --- | --- | --- |
| COc1ccc(Cc2nc3ccc(C(=O)NCc4ccc(OC)cc4OC)cc3o2)cc1 | – | 16.4 µM (active) |
| Cc1cccc(C(=O)NNC(=O)c2cccc([N+](=O)[O-])c2)c1 | 6.1% (inactive) | – |
| O=C(Cn1c(=O)n(Cc2ccccc2)c(=O)c2sc3ccccc3c21)Nc1ccccc1F | -24.1% (inactive) | – |
| Cc1ccc(NC(=O)NC(=O)CSc2nnc(-c3ccc(OC(F)F)cc3)n2N)c(C)c1 | -7.91% (inactive) | – |
| O=C(c1ccco1)N1CCN(c2cccc(Cl)c2)CC1 | -25.2% (inactive) | – |
| COc1ccc(-n2nnnc2SCC(=O)Nc2ccccc2)cc1 | -14.1% (inactive) | – |
| O=C(c1cccc(Br)c1)N1CCN(Cc2cc(=O)n3nc(-c4ccccc4)sc3n2)CC1 | -1.68% (inactive) | – |
| Cc1cc(C)cc(OCC(=O)Nc2c(C(=O)c3ccccc3)oc3ccccc23)c1 | -27.4% (inactive) | – |
| O=C(Nc1nc2ccc(F)cc2s1)c1nc(SCc2ccccc2F)ncc1Cl | -22.7% (inactive) | – |
| COCC(C)OC(=O)c1c(N)n(CCCN2CCOCC2)c2nc3ccccc3nc12 (stereo not given) | 2.35% (inactive) | – |
| Cc1ccc2c(C)c(C(=O)N(C)Cc3ccncn3)oc2c1C | -21.4% (inactive) | – |
| Cn1c(=O)c2c(nc(SCC(=O)Nc3ccc(F)cc3)n2Cc2ccccc2)n(C)c1=O | – | 4.61 µM (active) |
| CN1CCC(N(C)C(=O)c2ccc(Cl)c(S(=O)(=O)Nc3ccc(Cl)cc3)c2)CC1 | -15% (inactive) | – |
| O=c1[nH]c(CN2CCOCC2)nc2cc(Cl)ccc12 | -0.49% (inactive) | – |
| CC1(C)Cc2c(sc(NC(=O)C(=O)N3CCOCC3)c2C#N)CO1 | – | 20.6 µM (active) |
| O=C(COC(=O)c1ccc([N+](=O)[O-])cc1Cl)NC(=O)c1ccccc1 | 1.48% (inactive) | – |
| COc1ccc(F)cc1C(=O)C1CCCN(C(=O)CCc2ccccn2)C1 (stereo not given) | – | 16.4 µM (active) |
| COc1ccc2oc(C(=O)NCC(Cc3ccccc3)N(C)C)c(C)c2c1 (stereo not given) | -53.9% (inactive) | – |
| COc1c(C)cccc1C(=O)Nc1cc(Cl)ccc1N1CCOCC1 | -11.3% (inactive) | – |
| O=[N+]([O-])c1ccc2[nH]c3c(c2c1)CCCC3O (stereo not given) | 2.97% (inactive) | – |
| CCOC(=O)c1c(C)[nH]c(CCC(=O)NCCCN2CCN(c3cccc(Cl)c3)CC2)c1C | – | 13 µM (active) |
| C/C(=N/OC(=O)c1cccc(C(F)(F)F)c1)c1cnccn1 | 0.565% (inactive) | – |
| Cc1nc(N2CCOCC2)c2c(C(=O)NCc3cccc(Cl)c3)c(C)oc2n1 | -0.0309% (inactive) | – |
| c1ccc(-c2ccc(OCCN3CCOCC3)cc2)cc1 | -8.28% (inactive) | – |
| CCOC(=O)c1ccc(NC(=O)c2c(N)n(C)c(=O)[nH]c2=O)cc1 | -12.4% (inactive) | – |

| Compound | activity change, negative = growth inhibition | Potency |
| --- | --- | --- |
| c1ccc(CN2CCC(N=C3NN=C(c4ccc5c(c4)OCCO5)CS3)CC2)cc1 | -26.3% (inactive) | – |
| CC(=O)N1CCN(C(=O)c2cccc(S(=O)(=O)Nc3ccc(C)cc3)c2)CC1 | -5.91% (inactive) | – |
| O=C(Nc1ccc(Cl)cc1)C1c2cccc[n+]2CC(=O)N1Cc1ccc2c(c1)OCO2 (stereo not given) | – | 1.3 µM (active) |
| CC[n+]1cc(C)ccc1/C=C/c1ccc(N(C)C)cc1 | – | 0.0291 µM (active) |
| C/C(=N\NC(=S)NC(C)C)c1ccc(C(C)(C)C)cc1 | – | 23.1 µM (active) |
| Cc1cc(C(=O)Cn2cnc3cc([N+](=O)[O-])ccc3c2=O)c(C)n1CC1CCCO1 (stereo not given) | – | 14.6 µM (active) |
| COC(=O)c1ccc2nc(-c3cccc(Br)c3)c(Cc3ccccc3C(F)(F)F)n2c1 | -1.17% (inactive) | – |
| Cc1ccc(NC(=O)Nc2cccnc2)cc1 | 4.49% (inactive) | – |
| O=S(=O)(NC1CC1)c1ccc(F)c(F)c1 | 16.7% (inactive) | – |
| CCOC(=O)CN(C(=O)COc1nc(-c2ccccc2)cc(C)c1C#N)c1ccc(F)cc1 | -24.9% (inactive) | – |
| COc1ccc(-c2c(C#Cc3ccccc3)c3ccccc3n2C)cc1 | -25.1% (inactive) | – |
| CC(C)(C)Cc1nnc(NC(=O)c2cc(-c3ccccc3)nc3ccccc23)s1 | 1.81% (inactive) | – |
| Cc1ccc(Cl)cc1NC(=O)CSc1nccn1C | -9.01% (inactive) | – |
| Cn1ccnc1-c1nnn(-c2ccc(F)cc2)n1 | -4.66% (inactive) | – |
| CC(C)=CCN1CCN(Cc2ccc(Oc3ncccn3)cc2)CC1CCO (stereo not given) | -0.653% (inactive) | – |
| COc1ccc(N2CCN(C(=O)C3CCN(C(=O)c4ccccc4Cl)CC3)CC2)cc1 | -14.8% (inactive) | – |
| COc1ccc(C)cc1S(=O)(=O)N(CC(=O)Nc1cccc([N+](=O)[O-])c1)c1ccc(C)cc1 | – | 18.4 µM (active) |
| CCCCNC(=O)Cn1nc(C)c(S(=O)(=O)N2CCOCC2)c1C | -16.1% (inactive) | – |
| Cc1cccc(C)c1NC(=O)CNC(=O)c1ccc2c(c1)OCCO2 | 3.65% (inactive) | – |
| O=C(CNS(=O)(=O)c1ccc2c(c1)OCCCO2)N1CCN(c2ccc(F)cc2)CC1 | – | 20.6 µM (active) |
| CCOC(=O)C1(S(=O)(=O)c2ccc(Cl)cc2)CCN(Cc2ccccc2)CC1 | -27.7% (inactive) | – |
| C/C(=N\NC(=O)Cc1ccc(Br)cc1)c1cccnc1 | -24.7% (inactive) | – |
| CCOc1cc(/C=N/NC(=O)c2ccc(CSc3nncn3C)cc2)ccc1OCC(=O)N1CCOCC1 | 0.321% (inactive) | – |
| COc1ccc(NC(=O)CN(C)C(=O)c2cc(C)oc2C)cc1 | 3.81% (inactive) | – |
| O=C(c1cn(CC2CCCN(Cc3cc4ccccc4s3)C2)nn1)N1CCCC1 (stereo not given) | 11.8% (inactive) | – |

| Compound | activity change, negative = growth inhibition | Potency |
| --- | --- | --- |
| CSc1ccc(Cl)c(C(=O)OCC(=O)N2CCNC2=O)c1 | -1.63% (inactive) | – |
| CCCc1nn2c(=O)cc(COC(=O)c3ccc(NC(=O)C(C)Oc4ccccc4)cc3)nc2s1 (stereo not given) | -4.78% (inactive) | – |
| CC(=O)Nc1ccccc1-c1nc(CNC(=O)c2ccc(Cl)cc2)c(C)o1 | -121% (inactive) | – |
| CCCCn1nc(C(=O)N2CCc3ccccc32)c2ccccc2c1=O | – | 18.4 µM (active) |
| COc1ccc(SC[C@H](Cc2ccccc2)N2CCN(CCc3ccccc3)CCC2=O)cc1 | – | 23.1 µM (active) |
| COC(=O)c1ccc(Cc2ccccc2)o1 | 3.76% (inactive) | – |
| CCN(CC)S(=O)(=O)c1ccc(C)c(NC(=O)COc2ccc(Br)cc2Cl)c1 | -20.7% (inactive) | – |
| CC(=O)N[C@@H](C)C(=O)N1CCC(n2nccc2NC(=O)CCCc2ccccc2)CC1 | 7.97% (inactive) | – |
| Cc1cc(OC(C)C(=O)NC2CC(C)(C)NC(C)(C)C2)c2c(C)cc(=O)oc2c1 (stereo not given) | 2.25% (inactive) | – |
| COc1ccc(CNC(=O)C2CCN(S(=O)(=O)c3ccc(SC)cc3)CC2)cc1 | -19.3% (inactive) | – |
| CCOC(=O)C(C)N(c1ccccc1Cl)S(C)(=O)=O (stereo not given) | -0.811% (inactive) | – |
| CC(C)(C)Nc1nc(-c2ccccn2)nc2ccccc12 | – | 4.61 µM (active) |
| CCCCN(C)c1nnc(NC(=O)Nc2ccc(Br)c(C)c2)s1 | -27.6% (inactive) | – |
| COc1ccccc1CNC(=O)C1CCN(S(=O)(=O)c2ccc3c(c2)OCCO3)CC1 | 0.517% (inactive) | – |
| COc1ccccc1CNC(=O)CCn1c(=O)c2ccccc2n(CC(=O)Nc2ccc(Br)cc2F)c1=O | – | 23.1 µM (active) |
| Cc1cccc(C(=O)N2CCC(c3nc4ccccc4s3)CC2)c1 | -8.8% (inactive) | – |
| O=C(NCCc1ccc(Cl)cc1)c1ccc2c(c1)N(Cc1ccc(F)cc1)C(=O)CS2 | – | 20.6 µM (active) |
| O=C(CCc1ccccc1)NNc1ccc(F)cc1 | -27.2% (inactive) | – |
| CC(=O)Nc1ccc(C(=O)Nc2cc(S(=O)(=O)N3CCOCC3)ccc2N2CCOCC2)cc1 | -9.04% (inactive) | – |
| C=CCn1cc(Cl)cc(C(=O)Nc2ccccc2)c1=O | 17.1% (inactive) | – |
| Cc1cccc(N2C(=O)c3cccnc3C2=O)c1 | 4.51% (inactive) | – |
| COc1ccccc1NC(=O)c1ccc(N2CC3CC(C2)c2cccc(=O)n2C3)c(NC(=O)c2cccnc2)c1 (stereo not given) | -14.7% (inactive) | – |
| O=C(NC1CCCC1)c1ccc(Br)s1 | -20.1% (inactive) | – |
| C[C@@H]1CN([C@@H](C)CO)S(=O)(=O)c2ccc(C#Cc3cccc(F)c3)cc2O[C@H]1CN(C)S(=O)(=O)c1cn(C)cn1 | – | 18.4 µM (active) |
| O=C(Nc1cccc([N+](=O)[O-])c1)Nn1cnnc1 | -8.2% (inactive) | – |
